A selection: hits, their analogues and other compounds. The true share with any hit is near 19%.
HepG2 tox: qHTS for Inhibitors of TGF-b: Cytotox Counterscreen; HepG2 CAGA-GFP viability, ATP luminescence, 18 h; 410,000 tested, 0.76% active; Potency, µM (series often up to 46.1 µM), for inactives: at the top dose activity change, negative = cytotoxicity, actives largely listed as cytotoxic; also: potency is read from the fitted curve at half-maximal effect
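CellTiter-Glo luminescence gave cytotoxicity after 18 hours at 37 degrees C. The cells were HepG2 CAGA-GFP in 1% FBS DMEM, stimulated with 500 pg/mL TGF-beta after compound addition. %Activity was normalised to no-cell wells (complete cell-killing) and DMSO (no toxicity), and curves were fitted and classified.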
IL1B secr inh: qHTS for Inhibitors of Inflammasome Signaling: IL-1-beta AlphaLISA Primary Screen | activity change, % at 57.5 µM | 360,000 tested, 4.7% active | THP-1 LPS/ATP IL-1B secretion, AlphaLISA, 16 h; hits give low values; in the data active = activity change below about -50%; inconclusive = mostly about -30% to -49%; also: % is scaled to controls: 0 for no effect and ±100 for the full control effect
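THP-1 cells pretreated 1 hr with compounds (up to 57.5 uM final), then stimulated with LPS (250 ng/mL final) plus ATP (1.25 mM final); secreted IL-1B measured by AlphaLISA after 16 hr, decreased signal indicating inhibition.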
TGFb SMAD3 inh: qHTS for Inhibitors of TGF-b; AID 588855, 2011; Potency, µM (doses to about 46.1 µM), inactives show at the top dose activity, negative = inhibition, usual class: inhibitors; 410,000 tested, 1.2% active; HepG2 CAGA-GFP TGF-b/SMAD3 reporter, GFP fluorescence, 18 h; TGF-beta stimulated, 500 pg/mL final; also: potency is read from the fitted curve at half-maximal effect; % is scaled to controls: 0 for no effect and ±100 for the full control effect; nearly all actives have a fitted effect of over 65% in size
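Per well, imaged GFP fluorescence of HEPG2 CAGA-GFP cells gives the signal; cells get compound, then TGF-beta (500 pg/mL final), 18 h at 37 degrees C; %Activity versus -TGF-beta and +DMSO controls.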
DT40 TDP1 no CPT: qHTS for Inhibitors of human tyrosyl-DNA phosphodiesterase 1 (TDP1): qHTS in cells in absence of CPT; DT40 Tdp1-/- hTDP1 cells, no CPT, ATP luminescence, 48 h; Potency, µM (series often up to 46.2 µM), for the others: at the top dose activity change, negative = growth inhibition, usual class: inhibitors; 420,000 tested, 15% active; also: potency is read from the fitted curve at half-maximal effect; % is scaled to controls: 0 for no effect and ±100 for the full control effect; nearly all actives have a fitted effect of over 55% in size
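A cellular qHTS used chicken DT40 cells lacking endogenous Tdp1 but carrying stably transfected human TDP1. Compounds were applied without camptothecin, and cell growth kinetics were judged by ATP-dependent luminescence after ≥48 hr.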
DT40 TDP1 CPT: qHTS for Inhibitors of human tyrosyl-DNA phosphodiesterase 1 (TDP1): qHTS in cells in presence of CPT; AID 686979, 2013; Potency, µM (series often up to 46.2 µM), inactives show at the top dose activity change, negative = growth inhibition, most hits filed as inhibitors; chicken DT40 Tdp1-/-;hTDP1 cells + 20 nM CPT, ATP luminescence, 48 h; 420,000 tested, 12% active; also: potency is read from the fitted curve at half-maximal effect; % is scaled to controls: 0 for no effect and ±100 for the full control effect; nearly all actives have a fitted effect of over 55% in size
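Chicken DT40 Tdp1-/- cells complemented with human TDP1, 400 cells/well, exposed to compounds plus 20 nM camptothecin for at least 48 h at 37 C; viability read as ATP content by CellTiter-Glo luminescence.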
TDP1 block: qHTS Assay for Inhibitors of Tyrosyl-DNA Phosphodiesterase (TDP1) | Tyrosyl-DNA phosphodiesterase 1 (Homo sapiens), Q9NUW8 | recombinant TDP1, AlphaScreen DNA substrate cleavage | Potency, µM (top dose mostly 130 µM), for the others: at the highest dose activity change, negative = inhibition, actives largely listed as inhibitors | 350,000 tested, 0.28% active; also: potency is read from the fitted curve at half-maximal effect; % is scaled to controls: 0 for no effect and ±100 for the full control effect; nearly all actives have a fitted effect of over 40% in size
Target sequence (Q9NUW8 whole entry, looked up): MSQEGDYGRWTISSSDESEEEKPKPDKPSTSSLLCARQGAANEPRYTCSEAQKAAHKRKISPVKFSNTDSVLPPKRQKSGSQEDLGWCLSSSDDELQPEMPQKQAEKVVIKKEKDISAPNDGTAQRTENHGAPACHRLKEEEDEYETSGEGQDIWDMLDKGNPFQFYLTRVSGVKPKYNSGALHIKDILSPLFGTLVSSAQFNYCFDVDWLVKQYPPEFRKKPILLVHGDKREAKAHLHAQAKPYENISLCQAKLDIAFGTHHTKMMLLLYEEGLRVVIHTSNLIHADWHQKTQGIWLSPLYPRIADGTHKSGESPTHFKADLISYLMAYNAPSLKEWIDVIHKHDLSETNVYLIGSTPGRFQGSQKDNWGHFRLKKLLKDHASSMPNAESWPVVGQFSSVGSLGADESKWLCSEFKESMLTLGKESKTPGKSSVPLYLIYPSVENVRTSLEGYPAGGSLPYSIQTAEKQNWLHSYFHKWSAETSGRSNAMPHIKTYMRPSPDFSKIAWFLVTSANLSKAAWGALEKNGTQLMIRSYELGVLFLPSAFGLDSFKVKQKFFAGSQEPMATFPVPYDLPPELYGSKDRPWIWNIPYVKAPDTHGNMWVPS
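Recombinant human Tdp1 (E. coli-expressed, 1 nM final) preincubated with compounds 15 min at room temperature, then 5'-biotin/3'-phosphotyrosine-FITC DNA substrate (15 nM final) added for 5 min. AlphaScreen beads (10 ug/ml final) added 10 min; cleavage lowers signal.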
* = called active by the depositor; u = inconclusive; x = no result given; [ ] = dose if it differs, or a comment. Unless noted, calls follow the shape of the dose curve; as a rule, active = well fitted curve in the direction sought with a large enough effect; inconclusive = small, poorly fitted or top-dose-only effect, or another doubt; inactive = no such curve, though single readings can be large; an effect the other way counts as inactive or inconclusive.

SMILES	HepG2 tox	IL1B secr inh	TGFb SMAD3 inh	DT40 TDP1 no CPT	DT40 TDP1 CPT	TDP1 block
c1ccn2cc(-c3ccc4c(c3)OCO4)cc2c1	-1%	0	-22%	u	16µM*	3%
O=C(Nc1nc(-c2ccccc2)cs1)Nc1ccc(F)cc1F	3%	-16	0%	9.2µM*	9.2µM*	-5%
COc1ccc(NC(=O)N(C)C[C@H]2Oc3ccc(NS(=O)(=O)c4c(C)noc4C)cc3C(=O)N([C@H](C)CO)C[C@@H]2C)cc1	4%	3	-1%	12%	-4%	0%
COc1ccc(NC(=O)CSc2nccn2Cc2ccc(F)cc2)c(OC)c1	-25%	20	u	-7%	1%	7%
COC(=O)c1cc(NC(=O)c2cc(-c3ccc(C(F)(F)F)cc3)oc2C(F)(F)F)ccc1N1CCOCC1	-2%	0	u	21µM*	u	-3%
CC(C)CC(=O)NC(c1ccccc1Cl)c1c(O)ccc2ccccc12 (stereo not drawn)	-6%	-68*	u	-112%	u	5%
CC(=O)/C(C#N)=C1\NC(=O)C(Cc2cc(Cl)ccc2Cl)S1 (stereo not drawn)	-51%	0	-26%	3.3µM*	u	x
COc1cccc(/C=C/c2ccc3cccc(O)c3n2)c1OC	-30%	35	u	16µM*	u	x
O=C(NC1CCCC1)C(c1ccncc1)N(Cc1ccccc1)C(=O)c1ccc(-c2ccccc2)[nH]1 (stereo not drawn)	-7%	-79*	u	16µM*	21µM*	-1%
COc1ccccc1-n1c(CNC(=O)c2ccco2)n[nH]c1=S	8%	22	19%	15%	-6%	2%
O=[N+]([O-])c1ccc2c([N+](=O)[O-])ccc3c2c1CC3	-1%	u	-18%	18µM*	18µM*	x
CN(C)c1ccc2c3c(cccc13)C(=O)N(c1ccccc1)C2=O	x	x	x	x	x	-4%
CCOc1ccccc1N1CC(c2nc3ccccc3n2CCCCOc2cc(C)ccc2C)CC1=O (stereo not drawn)	-26%	x	-33%	u	26µM*	5%
N#CCCn1c(=O)c(-c2cccs2)nc2cnc(Oc3cccc(Cl)c3)nc21	x	x	x	u	-15%	x
CCOc1ccc2nc(NC(=O)CSc3nc4cccnc4n3C)sc2c1	-1%	-11	-16%	3.3µM*	8.2µM*	5%
CCOc1cc(OCC)cc(C(=O)Nc2cccc(-c3nc4ccccc4[nH]3)c2)c1	14µM*	x	u	6.5µM*	10µM*	2%[12.3 µM]
COc1ccc(CNC(=O)CN2C(=O)CCCc3ccccc32)cc1	-7%	x	0%	2%	-20%	5%
S=C(NCCc1ccccn1)Nc1cc(Cl)cc(Cl)c1	-3%	-77*	-23%	-16%	-27%	5%
CC(=O)NCCNC(=O)C1(C)Cc2c(-c3cccc(NC(C)=O)c3)ccnc2O1 (stereo not drawn)	2%	52	2%	12%	8%	x
COC(=O)c1ccc(NC(=O)CSc2nnc(C)n2-c2ccccc2)cc1	-25%	14	-14%	7%	-6%	-5%
Cc1ccc(C)c(NC(=O)COC(=O)CC2c3ccccc3CCN2S(=O)(=O)c2ccc(F)cc2)c1 (stereo not drawn)	-38%	0	-18%	u	-14%	5%
COc1cc(OC)cc(C(=O)NCCN2C(=O)S/C(=C\c3cccs3)C2=O)c1	-3%	-23	-19%	16µM*	16µM*	1%
CC(C)C(=O)NNc1ccc(C(F)(F)F)cn1	-2%	6	27%	u	-6%	-11%
COc1ccc2c(c1)O[C@H](c1cccc(C(F)(F)F)c1)[C@@H](O)C2=O	x	x	x	x	x	9%[21 µM]
CN(C)c1ccc(CNc2nc3ccccc3s2)cc1	x	x	x	x	x	3%
SMILES	HepG2 tox	IL1B secr inh	TGFb SMAD3 inh	DT40 TDP1 no CPT	DT40 TDP1 CPT	TDP1 block
O=C(Nc1cc(Cl)ccc1-n1cncn1)c1cccc(S(=O)(=O)N2CCOCC2)c1	0%	8	8%	3%	-2%	-2%[56.1 µM]
O=c1[nH]c2ccccc2nc1C(F)(F)F	18%	42	-2%	-22%	-4%	0%
O=Nc1ccc(O)c2ncccc12	-96%	-98*	u	0.92µM*	0.58µM*	-7%
COc1ccc(C(=O)N2CCCC(Nc3ccc(F)cc3)C2)c(OC)c1 (stereo not drawn)	2%	4	26%	-14%	-16%	4%
O=C(Nc1ccc2c(c1)oc1ccc(S(=O)(=O)N3CCCC3)cc12)C1CC1	-23%	-57*	-2%	u	u	0%
COc1cc2[nH]c(=O)n(CCC(=O)N3CCN(c4ccc(Cl)cc4)CC3)c(=O)c2cc1OC	2%	x	2%	-25%	-21%	6%
CSc1ccc(CCNC(=O)CCc2c(C)nc3c(c(C)nn3-c3ccc(C)c(C)c3)c2C)cc1	4%	x	u	2%	-4%	-1%
C[C@@H](C(=O)Cc1ccc2ccccc2c1)[C@@H]1C[C@@]1(C)[C@@H](NP(=O)(c1ccccc1)c1ccccc1)c1ccccc1	x	x	x	x	x	7%
Cc1cccc(N2CCN(C(=O)C3CCN(S(=O)(=O)c4cccc5nsnc45)CC3)CC2C)c1 (stereo not drawn)	-18%	12	-5%	21µM*	23µM*	3%
C=CCn1c(SCn2nnc3ccccc3c2=O)nc2scc(-c3cccs3)c2c1=O	-24%	-6	u	-1%	9%	-1%
COc1ccc(C)cc1N(C(=O)c1snc(C(N)=O)c1N)C(C(=O)NC1CCCCC1)c1ccc(C)o1 (stereo not drawn)	6%	-55*	u	18µM*	18µM*	5%
COc1cc(C(c2c(C)[nH][nH]c2=O)c2c(C)[nH][nH]c2=O)ccc1OC(C)C	0%	-70*	-16%	-23%	12%	-7%
CC(=O)/C(C#N)=C1\NC(=O)C(Cc2ccc(F)cc2)S1 (stereo not drawn)	-5%	21	1%	1.3µM*	u	x
Cc1cccc(-n2cnc(C(=O)NNC(=S)Nc3ccc(Cl)cc3)c2)n1	-20%	159	-10%	12µM*	7.3µM*	9%
COc1ccc(C)cc1N1C(=N)/C(=C2/Nc3ccccc3S2)C(c2ccccc2)C1=O (stereo not drawn)	-9%	-11	24%	3.7µM*	6.5µM*	5%
CN1OC[C@@H]2CN(S(=O)(=O)c3cccc(C(F)(F)F)c3)[C@H](c3ccc(-c4cccnc4)cc3)C[C@@H]21	-24%	22	-3%	21µM*	29µM*	x
O=Cc1nc(Nc2cc(F)cc(F)c2)nc(NC2CCCC2)n1	x	x	x	x	x	1%

From PubChem BioAssay
